PubChem BioAssay (Tox21)
Records with an inconclusive call do not appear. The source made the active and inactive calls. Calls follow the shape of the dose curve; as a rule, active = well fitted activation curve with a large enough effect in the repeat runs; inconclusive = weak or mixed curves; inactive = flat fitted curve, though single readings scatter.
% is scaled to controls: 0 for no effect and ±100 for the full control effect.

Assay: Caspase-3/7 induction in HepG2 cells by small molecules, qHTS assay (AID 1346978); also: nearly all actives have a fitted effect of over 15% in size
Conditions: HepG2 caspase-3/7 activation, Caspase-Glo luminescence, 17 h; series mostly up to 92.4 µM; caspase activation: at the top concentration
Description: National Center for Advancing Translational Sciences [NCATS] NIH Chemical Genomics Center [NCGC] U.S. Environmental Protection Agency [EPA] National Institutes of Environmental Health Sciences [NIEHS] National Toxicology Program [NTP] Assay overview: Apoptosis is a process of programmed cell death and plays a central role in the development of multicellular organisms. It is a highly regulated process and induces cell death by activating caspases, which are the members of cysteine aspartic acid-specific protease (caspase) family. Caspases involved in apoptosis are classified by their mechanism of action as initiator caspases (caspase-2, -8, -9 and -10) and executioner caspases (caspase-3, -6, and -7). Inhibition of apoptosis results in number of cancers, autoimmune diseases, inflammatory diseases and viral infection. To identify small molecule compounds that induce apoptosis, a homogeneous, luminescent Caspase-Glo 3/7 assay was used. Wild type HepG2 cells were used to screen Tox21 libraries for identifying caspase-3/7 activity inducers.
Assay Protocol Summary: HepG2 cells were dispensed at 2,000 per well in 5uL of culture medium into white solid bottom 1536-well plates (Corning Life Sciences, Corning, NY) using a Multidrop Combi (Thermo Scientific, Waltham, MA) dispenser. The assay plates were incubated at 37 C and 5% CO2 for 5hr, and then 23nL of compounds dissolved in DMSO and positive control were transferred using a Pintool station (Wako, San Diego, CA). The assay plates were incubated at 37C and 5% CO2 for 17hr. For caspase-3/7 activity read, 4uL of Caspase-Glo 3/7 reagent (Promega Corporation, Madison, WI) was added to each well of the assay plates using Flying Reagent Dispenser (FRD, Aurora Discovery, San Diego, CA) and incubated the assay plates at room temperature for 30min. The luminescence signal was quantified using a ViewLux plate reader (Perkin Elmer, Shelton, CT).
With `Cc1ccc(O)c([C@H](CCN(C(C)C)C(C)C)c2ccccc2)c1` the “caspase activation” value was 0.0856% [at 42.5 µM] (inactive).
For `CN1CCC[C@@H]1c1cccnc1`, the “caspase activation” value was -0.436% [at 42.5 µM] (inactive).
For `CC[C@H](C)[C@@H](C(=O)O)n1sc2ccccc2c1=O`, the “caspase activation” value was -1.98% (inactive).
In the case of `CC(C)(C)C(=O)OCOP(=O)(COCCn1cnc2c(N)ncnc21)OCOC(=O)C(C)(C)C`, the “caspase activation” value is reported as 1.16% [at 42.5 µM] (inactive).
With `COc1ccc(OC)c(OC)c1` the “caspase activation” value was 0.101% (inactive).
For `Cc1ccccc1N=Nc1ccc(N=Nc2c(O)ccc3ccccc23)c(C)c1`, the “caspase activation” value was -0.89% [at 42.5 µM] (inactive).
In the case of `C[Si](C)O[Si](C)(C)O[Si](C)(C)O[Si](C)C`, the “caspase activation” value is reported as 0.055% (inactive).
For `Cn1sccc1=O`, the outcome was “inactive”.
For `CCN(CC)CCNC(C(=O)OCCC(C)C)c1ccccc1` (stereo not given), the “caspase activation” value was 1.74% [at 42.5 µM] (inactive).
For `Cc1ccc2c(ccc3ccccc32)c1`, the “caspase activation” value was -1.76% (inactive).
In the case of `CNS(=O)(=O)Cc1ccc2[nH]cc(CCN(C)C)c2c1`, the “caspase activation” value is reported as 0.115% [at 42.5 µM] (inactive).
In the case of `CC(=O)OCCc1ccccc1`, the “caspase activation” value is reported as -0.17% (inactive).
With `Cl/C(=C\n1cncn1)c1ccc(Cl)cc1Cl` the “caspase activation” value was 0.309% [at 42.5 µM] (inactive).
With `O=C1[C@H](CC[C@H](O)c2ccc(F)cc2)[C@@H](c2ccc(O)cc2)N1c1ccc(F)cc1` the “caspase activation” value was 0.327% [at 42.5 µM] (inactive).
In the case of `Cc1cccc(C(C)(C)C)c1O`, the “caspase activation” value is reported as 8.2% (inactive).
With `Cc1ccc(C(C)c2ccc(C)c(C)c2)cc1C` the “caspase activation” value was 0.525% (inactive).
With `O=C(O)/C=C/c1cnc[nH]1` the “caspase activation” value was -0.957% (inactive).
In the case of `CC(=O)N(O)CCCCCNC(=O)CCC(=O)N(O)CCCCCNC(=O)CCC(=O)N(O)CCCCCN`, the “caspase activation” value is reported as -2.93% [at 42.5 µM] (inactive).
In the case of `CCN(CC)CCc1nc(-c2ccccc2)no1`, the “caspase activation” value is reported as 0.269% [at 42.5 µM] (inactive).
In the case of `CN(C)CC[C@@H](c1ccc(Br)cc1)c1ccccn1`, the “caspase activation” value is reported as 1.34% [at 42.5 µM] (inactive).
With `CCCCCC(CO)CCC` (stereo not given) the “caspase activation” value was 0.435% (inactive).
In the case of `O=C(CCN1CCN2CCCC2C1)N1c2ccccc2Sc2ccc(Cl)cc21` (stereo not given), the caspase activation is reported as 1.09% [at 19 µM] (inactive).
In the case of `Cc1cccc(Oc2ccccc2)c1`, the “caspase activation” value is reported as -0.205% (inactive).
In the case of `Cn1c(NCCN(CCO)CCCc2ccc([N+](=O)[O-])cc2)cc(=O)n(C)c1=O`, the “caspase activation” value is reported as 0.973% [at 42.5 µM] (inactive).
For `Nc1nc(N)c2nc(CNc3ccc(C(=O)N[C@@H](CCC(=O)O)C(=O)O)cc3)cnc2n1`, the “caspase activation” value was -0.835% (inactive).
For `CN(C)C/C=C(/c1ccc(Br)cc1)c1cccnc1`, the “caspase activation” value was 0.228% [at 42.5 µM] (inactive).
With `CC1(C)[C@H]2CC[C@]1(C)[C@H](O)C2` the “caspase activation” value was -0.137% (inactive).
With `S=C(S)NCCNC(=S)S` the “caspase activation” value was 0.0297% (inactive).
For `CCOc1ccc(NC(=O)CC(C)=O)cc1`, the “caspase activation” value was -1.74% (inactive).
With `CCCCCCCCCCCCCCCBr` the “caspase activation” value was -1.54% [at 42.5 µM] (inactive).
In the case of `NC(=S)N/N=C/c1cccnc1`, the “caspase activation” value is reported as -1.56% [at 42.5 µM] (inactive).
For `O=C(O)Cc1cc(I)c(Oc2ccc(O)c(I)c2)c(I)c1`, the “caspase activation” value was -0.369% (inactive).
For `Cc1ccccn1`, the “caspase activation” value was -0.669% (inactive).
In the case of `CCCCCC/C=C/C=O`, the “caspase activation” value is reported as -1.32% (inactive).
With `C=CC(=O)OCCOC(=O)CCC(=O)O` the “caspase activation” value was 0.0717% (inactive).
For `N=C(N=C(N)N)N1CCOCC1`, the “caspase activation” value was -1.75% [at 42.5 µM] (inactive).
With `Nc1cnn([C@@H]2O[C@H](CO)[C@@H](O)[C@H]2O)c(=O)n1` the “caspase activation” value was -1.32% (inactive).
With `CCCCOc1ccc(CC(=O)NO)cc1` the “caspase activation” value was -0.319% [at 42.5 µM] (inactive).
With `Cc1cc(C)c(S(=O)(=O)O)cc1N=Nc1cc(S(=O)(=O)O)c2ccccc2c1O` the “caspase activation” value was -1.98% (inactive).
With `CC1=CC(=O)/C(=C(/C)O)C(=O)O1` the “caspase activation” value was -0.313% (inactive).
